From PubChem BioAssay
Activity calls are given as the source filed them.

Assay: growth of efflux-deficient E. coli DRC39 – strain DRC39, OD650, 24 h, E. coli filamentation inducers, primary screen (AID 1178);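 note: growth measured as culture turbidity by optical density at 650 nm; test concentration not given here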
Conditions: E. coli DRC39 acrAB, higher = more signal, called active from +8 up or from −8 down
With `O=C1OCC=C[C@H]2OC34C=CCN(CCN5CCOCC5)C(=O)[C@H]3N(CCCO)C(=O)[C@@H]4[C@@H]12` (stereo partly specified) the z-score was -0.514 (inactive). With `[N-]=[N+]=Nc1ccccc1C[C@@]1(C(=O)NCCN2CCOCC2)N=C(c2ccc(OCCCO)cc2)O[C@@H]1c1ccccc1` the z-score was 0.655 (inactive). With `COc1ccc(C(=O)Nc2ccc(CN3C(=O)[C@@]4(O[C@@H](CCO)[C@H]([Si](C)(C)c5ccc(OC)cc5)[C@H]4C)c4ccccc43)cc2)cc1` the z-score was 1.53 (inactive). With `CC(C)(C)OC(=O)CC[C@@]1(C(N)=O)N=C(c2ccc(OCCCO)cc2)O[C@@H]1c1ccccc1` the z-score was -0.352 (inactive). For `COc1ccc(C(=O)Nc2ccc(CN3C(=O)[C@@]4(O[C@@H](CC(=O)N5CCC[C@H]5CO)[C@H]([Si](C)(C)c5ccc(OC)cc5)[C@H]4C)c4ccccc43)cc2)cc1`, the z-score was 1.28 (inactive). For `CN1C(=O)C2C=CC(C(O)C3CCCCC3)N(Nc3ccc([N+](=O)[O-])cc3[N+](=O)[O-])C2C1=O` (stereo unspecified), the z-score was -0.719 (inactive). In the case of `CN1C(=O)C2C=CC(C(O)Cc3ccccc3)N(Nc3ccccc3)C2C1=O` (stereo unspecified), the z-score is reported as -0.553 (inactive). In the case of `COc1ccc(CCNC(=O)[C@@]2(Sc3ccc(C)cc3)CC(=O)N(C3CCCCC3)[C@@H]2c2ccc(CO)cc2I)cc1`, the z-score is reported as 0.258 (inactive). With `O=C1OCCC/C=C\[C@H]2OC34C=CCN(CCN5CCOCC5)C(=O)[C@H]3N(CCCO)C(=O)[C@@H]4C12` (stereo partly specified) the z-score was -0.0395 (inactive). In the case of `C=CCC(OC(C)=O)[C@@H]1[C@@H](N(Cc2ccc(-c3ccccc3)cc2)C(=O)Cc2ccc(F)cc2)c2cc(OCCCO)ccc2N1C(=O)c1ccc(-c2ccccc2)cc1` (stereo partly specified), the z-score is reported as 0.904 (inactive). With `O=C(c1ccccc1)N1Cc2ccccc2[C@@H]2OC(c3ccc(OCCCO)cc3)=N[C@]2(Cc2ccccc2)C1=O` the z-score was -0.273 (inactive). For `COC(=O)C(CC#Cc1ccc2c(c1)[C@]1(C(=O)N2)[C@H](C(=O)O)[C@H]2C(=O)O[C@H](c3ccccc3)[C@H](c3ccccc3)N2[C@@H]1c1ccc(O)cc1)C(=O)OC`, the z-score was 0.569 (inactive). For `O=C1NCC(=O)N2[C@@H]1C[C@@H](C(=O)O)[C@H]2c1cccc(OCCO)c1`, the z-score was -0.151 (inactive). With `C=CCNC(=O)[C@@H]1[C@H]2C(=O)O[C@H](c3ccccc3)[C@H](c3ccccc3)N2[C@H](c2ccc(OCCO)cc2)[C@@]12C(=O)Nc1ccc(C#CCCO)cc12` the z-score was -0.194 (inactive). With `C=C(/C(=C/C[C@@H](OC(C)=O)c1ccc(OCCO)cc1)c1cnc2ccccc2c1)C(C)C` the z-score was 1.58 (inactive). In the case of `CN(C)C(=O)[C@]1(Cc2ccccc2N=[N+]=[N-])N=C(c2ccc(OCCCO)cc2)O[C@@H]1c1ccccc1`, the z-score is reported as 0.651 (inactive). For `COc1ccc(CCN2C(=O)[C@@]3(c4ccc([N+](=O)[O-])cc4)CC(=O)N(C4CCCCC4)[C@@H]3c3ccc(CO)cc32)cc1`, the z-score was -0.0051 (inactive). In the case of `C[N+](C)(C)CCCCNC(=O)[C@H]1C[C@H]2C(=O)N[C@@H](Cc3ccccc3)C(=O)N2[C@H]1c1ccc(O)cc1`, the z-score is reported as 0.783 (inactive). With `O=C1O[C@H](c2ccccc2)[C@H](c2ccccc2)N2[C@H]1[C@@H](C(=O)N1CCN(c3ncccn3)CC1)[C@]1(C(=O)Nc3ccc(C#CC4=CCCCC4)cc31)[C@H]2c1ccc(O)cc1` the z-score was 0.105 (inactive). In the case of `COC(=O)[C@@]1(Cc2ccccc2)[C@H]2c3cc(C(=O)N(C)C)n(CCSCCO)c3C[C@H]2CN1C(=O)c1ccccc1`, the z-score is reported as -0.976 (inactive). In the case of `CC(C)OC(=O)C=C1C[C@@H](c2ccccc2C(F)(F)F)O[C@@H](c2ccccc2C(F)(F)F)O1`, the z-score is reported as -1.23 (inactive). With `COCCCNC(=O)[C@@]1(Cc2ccccc2)N=C(c2ccc(OCCCO)cc2)O[C@H]1c1ccccc1` the z-score was 0.385 (inactive). In the case of `CCCCC=C[C@@H](NC(=O)Oc1cccc(C(F)(F)F)c1)c1ccccc1`, the z-score is reported as -0.844 (inactive). In the case of `O=C1C2C=CC(C(O)C(c3ccccc3)c3ccccc3)N(n3cnnc3)C2C(=O)N1Cc1ccccc1` (stereo unspecified), the z-score is reported as -0.514 (inactive). In the case of `Cc1ccc(S[C@]2(C(=O)NCC(C)C)CC(=O)N(Cc3cc(C(F)(F)F)cc(C(F)(F)F)c3)[C@@H]2c2ccc(CO)cc2I)cc1`, the z-score is reported as -0.155 (inactive). In the case of `COc1cc2c(cc1O)C(C1CC1)N(Cc1cc3c(cc1Br)OCO3)CC2` (stereo unspecified), the z-score is reported as -1.2 (inactive). With `CCCCC(=C=CC[C@@H](O)c1ccccc1OCCO)CCO` the z-score was 0.132 (inactive). For `C=CCOC(=O)[C@@H]1[C@H]2C(=O)O[C@H](c3ccccc3)[C@H](c3ccccc3)N2[C@H](c2ccc(OCCOC(=O)[C@@H]3C[C@@H]4C(=O)N[C@@H](Cc5ccccc5)C(=O)N4[C@@H]3c3ccc(O)cc3)cc2)[C@@]12C(=O)Nc1ccc(I)cc12`, the z-score was -0.0033 (inactive). With `C=CCNC(=O)[C@@H]1[C@H]2C(=O)O[C@H](c3ccccc3)[C@H](c3ccccc3)N2[C@H](c2ccc(OCCO)cc2)[C@@]12C(=O)Nc1ccc(C#Cc3ccc(OC)cc3)cc12` the z-score was -1.48 (inactive). In the case of `CCOC(=O)C[C@H]1[C@H](OC(=O)Cc2ccc3c(c2)OCO3)[C@@H](NC(=O)c2ccc(-c3ccccc3)cc2)c2cc(OCCCO)ccc2N1C(=O)c1ccc2ccccc2n1`, the z-score is reported as 1.26 (inactive). For `Cc1ccc(S[C@]2(C(=O)NCC(F)(F)F)CC(=O)N(C(C)C)[C@@H]2c2ccc(CO)cc2I)cc1`, the z-score was 0.0212 (inactive). In the case of `C=CCC(OC(C)=O)[C@@H]1[C@@H](N(Cc2ccc(-c3cccc(C(F)(F)F)c3)o2)C(=O)Cc2ccc(F)cc2)c2cc(OCCCO)ccc2N1C(=O)Cc1ccc(OC)cc1` (stereo partly specified), the z-score is reported as 0.559 (inactive). In the case of `COCCCN1C(=O)[C@@]2(Cc3ccccc31)c1ccccc1C(=O)N(Cc1ccccc1C(F)(F)F)[C@H]2c1ccc(CO)cc1`, the z-score is reported as 0.0576 (inactive). For `CCOC1=C2C(CN(S(=O)(=O)c3ccc(C)cc3)C2c2ccc(C)cc2)C2C(=O)N(c3ccccc3)C(=O)C2C1` (stereo unspecified), the z-score was -0.392 (inactive). With `CC(C)(C)OC(=O)CC[C@@]1(C(=O)NCC(O)CO)N=C(c2ccc(OCCCO)cc2)O[C@@H]1c1ccccc1N=[N+]=[N-]` (stereo partly specified) the z-score was 0.4 (inactive). For `[N-]=[N+]=NCc1ccccc1C[C@]1(C(=O)N2CCOCC2)N=C(c2ccc(OCCCO)cc2)O[C@H]1c1ccccc1N=[N+]=[N-]`, the z-score was 1.14 (inactive).
